Screening results from PubChem.
RGS4 inh: inhibitors of human regulator of G protein signaling 4; Potency, µM (highest dose often 114 µM), usual class: inhibitors; 390,000 tested, 0.039% active; AID 504845; Transcreener GDP fluorescence polarization, RGS4-accelerated GTP hydrolysis; P49798; also: nearly all actives have a fitted effect of over 75% in size
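MLSMR compounds (23 nl, pin-transferred) preincubated 10 min at room temperature with a 500nM (2x) first reagent, then RGS4 at 900nM (2x) plus Transcreener GDP mix added; fluorescence polarization (620/688 nm) read before and after 90 min at 30 °C.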
ERG-DNA inh: blocks human ERG Ets domain binding to DNA; P11308; fluorescence polarization, His-ERG Ets domain / labelled DNA; Potency, µM (highest dose often 76.9 µM), usual class: inhibitors; 370,000 tested, 0.028% active; active = well fitted inhibition curve with a large enough effect in the polarisation, with a control signal flat; inconclusive = small, poorly fitted or top-dose-only effect, or effect the other way, or a change in a side signal; inactive = no such curve, though single readings can be large or run the other way; the % refers to the polarisation;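 also: polarization taken with two DNA probes labelled with fluorescein and Texas red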
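His-tagged ERG Ets domain (1 uM in the protein solution; 300mM KCl, 50mM Tris-HCl, 1mM EDTA, 1mM DTT, pH 7.5) received compound, then a probe mix of 5 nM fluorescein-DNA and 100nM Texas-615-DNA. Fluorescence polarization was read for both dyes.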
MmCpn inh: blocks the Methanococcus maripaludis chaperonin Mm-Cpn; purified Mm-Cpn ATPase, ADP Transcreener TR-FRET; Potency, µM (titrated, usually from 76.9 µM), actives largely listed as inhibitors; 330,000 tested, 0.031% active; AID 504842; also: nearly all actives have a fitted effect of over 80% in size
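TR-FRET (320 nm excitation; 590 and 665 nm emission) reports ADP made from 10 uM ATP by 25 nM enzyme; compounds were preincubated 10 min, reaction run 30 min, both at 37°C.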
CCT chaperon mod: changes cytosolic chaperonin activity; AID 651819; activity change, % (concentration not given with the values), hits read low; purified chaperonin ATPase assay, HTRF ADP detection, 30 min; 360,000 tested, 0.3% active; in the data active = activity change below about -30%
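Nucleotide hydrolysis assay: TRiC at 20–40 nM final (set by batch activity) with 10 uM ATP, 30 min at 37 °C, in presence of 76 uM compound. Detection by competitive ADP HTRF, 30 min ambient.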
PTHR1 agonist: PTHR1 (human) receptor agonism. Q03431. HEK293 GP2 PTHR1 cells, GloSensor cAMP luminescence, 1 h. 410,000 tested, 0.075% active. Potency, µM (top dose mostly 115 µM), most hits filed as activators. AID 743266; also: nearly all actives have a fitted effect of over 55% in size
Target sequence (Q03431 whole entry, looked up): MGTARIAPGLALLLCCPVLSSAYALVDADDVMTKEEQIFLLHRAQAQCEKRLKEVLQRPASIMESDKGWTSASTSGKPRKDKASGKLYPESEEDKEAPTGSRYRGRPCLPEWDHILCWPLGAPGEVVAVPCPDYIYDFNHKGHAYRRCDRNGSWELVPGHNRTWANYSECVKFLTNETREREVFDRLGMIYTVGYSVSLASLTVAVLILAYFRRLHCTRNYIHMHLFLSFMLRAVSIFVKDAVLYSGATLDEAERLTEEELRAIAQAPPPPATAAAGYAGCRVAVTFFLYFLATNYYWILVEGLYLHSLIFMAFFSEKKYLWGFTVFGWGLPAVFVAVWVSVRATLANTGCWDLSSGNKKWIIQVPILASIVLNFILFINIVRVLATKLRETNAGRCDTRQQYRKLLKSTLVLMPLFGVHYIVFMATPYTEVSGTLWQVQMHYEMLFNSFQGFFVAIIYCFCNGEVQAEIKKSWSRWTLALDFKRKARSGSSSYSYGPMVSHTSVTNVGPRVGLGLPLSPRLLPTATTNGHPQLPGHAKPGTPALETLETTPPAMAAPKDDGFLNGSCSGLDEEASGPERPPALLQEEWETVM
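HEK-293-derived GP2 cells expressing PTHR1 and a GloSensor cAMP reporter, 3,000/well, plated overnight, given luciferin plus IBMX (each 0.5 mM as added) for 1 h at 37 °C, then compound for 1 h at 37 °C. Luminescence was read after 15 min at room temperature.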
Numbers stand for hits; i = inactive; ? = inconclusive; nt = not tested or not shown; ! = repeats disagree; [ ] = another dose, or the depositor's remark. Compounds with a hit are over-represented: about 0.36% of the library has one in this group of screens. Unless noted, calls follow the shape of the dose curve; as a rule, active = well fitted curve in the direction sought with a large enough effect; inconclusive = small, poorly fitted or top-dose-only effect, or another doubt; inactive = no such curve, though single readings can be large; an effect the other way counts as inactive or inconclusive.

SMILES	RGS4 inh	ERG-DNA inh	MmCpn inh	CCT chaperon mod	PTHR1 agonist
O=C(C1CCC(CNc2nc(=S)[nH]c3ccccc23)CC1)N1CCN(c2ccc(F)cc2)CC1 (configuration not stated)	i	i	i	-36.0	i
Cc1ccc([C@H]2C[C@H](n3cc(C4CC4)nn3)[C@@H](O)CN2CC2CCCCC2)cc1	nt	nt	nt	i	i
COc1ccccc1C(=O)Nc1cc(-c2cccc(Br)c2)nn1-c1ccccc1	i	i	nt	nt	i
CCn1cc(C(=O)OCC(=O)Nc2cc(Cl)ccc2OC)c(=O)c2ccc(C)nc21	i	i	nt	nt	i
CCOc1ccc(N2CC(C(=O)NCC(=O)Nc3ccc(F)c(F)c3F)CC2=O)cc1 (configuration not stated)	i	i	i	-55.3	i
CCOc1ccc(CCNC(=O)CS(=O)Cc2nc(-c3ccccc3Cl)oc2C)cc1OCC (configuration not stated)	i	i	i	i	i
Cn1cccc1C(=S)N=P(C1CCCCC1)(N1CCOCC1)N1CCOCC1	i	nt	i	-52	i
CC1(C)O[C@@H]2[C@H](O1)[C@@H](CO)O[C@H]2n1cnc2c(=O)[nH]cnc21	i	i	i	-49.4	i
Nc1cccc2nc3ccccc3cc12	i	?	i	i	i
Cc1ccccc1C(=O)NCC(c1ccco1)N1CCc2ccccc2C1 (configuration not stated)	i	i	39.8µM	i	i
COc1ccc(C2=NS(=O)(=O)N(C)C(C(=O)N3CCC(C(N)=O)CC3)=C2)cc1	i	i	i	-66.9	i
Cc1ccc(C(=O)NC2CCN(CC(=O)Nc3ccccc3Cl)CC2)cc1	i	i	i	-37	i
COC(=O)C[C@H](NC(=O)[C@H](C)NC(=O)[C@@H](NC(=O)OCc1ccccc1)C(C)C)C(=O)CF	i	nt	nt	nt	nt
Cc1ccc2c(c1)c1c(c(=O)n(Cc3ccccc3)c(=O)n1Cc1cccc(C(F)(F)F)c1)n2C	i	i	nt	nt	i
C=CCOC(/C=C/c1ccccc1)CC (configuration not stated)	i	nt	nt	nt	nt
Cc1ccc(Nc2nc3ccccc3n3cnnc23)cc1Cl	i	i	i	-49.7	i
CC(=O)Nc1ccc(NC(=O)Nc2ccc(C)cc2C)cc1	i	?	i	i	i
CC(C)Cc1nn2c(=O)cc(COC(=O)c3cccc(NC(=O)CCc4ccccc4)c3)nc2s1	i	i	nt	nt	i
Cc1c(O)ccc(C(=O)CN2CCN(Cc3ccccc3)CC2)c1O	i	i	i	-56.5	i
CCOc1ccc(NC(=O)CCC(=O)NNC(=O)COc2ccc(C)cc2Br)cc1	i	i	i	-36	i
Cc1ccc(OCCCc2c(C)n[nH]c2C)cc1	i	i	i	-60.3	i
NC(=O)c1ccc(NC(=O)CSc2nnc(-c3cccnc3)n2Cc2ccco2)cc1	i	i	i	-73	i
COc1ccc(-c2ccccc2C2C3C=CCCC3(C)C(=O)N2Cc2ccccc2)cc1 (configuration not stated)	i	nt	nt	nt	nt
CC(=O)O[C@]1(C(C)=O)CC[C@H]2[C@@H]3C[C@H](C)C4=CC(=O)CC[C@]4(C)[C@H]3CC[C@@]21C	i	25µM!	i[15.4 µM]	i	i
Cc1c(NC(=O)c2ccc(C(C)(C)C)cc2)cccc1[N+](=O)[O-]	i	i	i	i	i
SMILES	RGS4 inh	ERG-DNA inh	MmCpn inh	CCT chaperon mod	PTHR1 agonist
Cc1n[nH]c(C)c1CCCCOc1ccccc1	?	i	i	i	i
CC(C)COc1cccc(C(=O)Nc2ccc(S(=O)(=O)N3CCOCC3)cc2)c1	i	nt	i	i	i
Cn1c(=O)c2c(SCC(=O)N3CCOCC3)nc(-c3ccccc3Cl)nc2n(C)c1=O	i	i	i	-30	i
Cc1[nH]c2ccc(C(=O)NCCc3ccccc3Cl)cc2c1C	i	i	nt	nt	i
Cc1ccc([C@H]2C[C@@H](n3cc(C4CC4)nn3)[C@H](O)CN2CC2CCCCC2)cc1	nt	nt	nt	-73.8	i
CCOc1ccc(C(=O)COC(=O)c2cc(=O)[nH]c3ccccc23)cc1	i	i	i	i	i
COc1ccc(C(=O)c2ncc(C(F)(F)F)cc2Cl)cc1	?	i	i	-146.5	i
Cc1cccc(NC(=O)c2cc(C)nc3ccccc23)c1	i	i	i	-39	i
COc1cc(/C=C2\SC(c3ccccc3)=NC2=O)cc(Cl)c1O	?	i	i	-42.8	i
CCCc1nc(SCC(=O)N2CCN(c3ccccc3)CC2)c2c(=O)n(C)c(=O)n(C)c2n1	i	i	i	-39	i
CCn1c(CC2C(=O)N(C)c3ccccc32)nc2ccccc2c1=O (configuration not stated)	i	i	nt	nt	i
O=C(Cn1cc(SCc2c(F)cccc2Cl)c2ccccc21)N1CCCCCC1	i	i	nt	nt	i
CC(C)(C)c1ccc(OCC(O)CN2CCc3ccccc3C2)cc1 (configuration not stated)	i	i	nt	-57.5	i
Cc1nn(-c2ccc3nncn3n2)c(C)c1CCC(=O)Nc1ccc(OC(F)(F)F)cc1	i	i	nt	nt	i
CCCCC[C@H](O)/C=C/[C@H]1[C@H](O)CC(O)[C@@H]1C/C=C\CCCC(=O)O (some centres not stated)	27µM	nt	nt	nt	nt
CCOCCCNC(=O)C(c1ccc(OC)cc1)N(Cc1ccc2c(c1)OCO2)C(=O)c1cnccn1 (configuration not stated)	?	i	i	-65	i
Cc1ccccc1NC(=O)C(Cc1ccccc1)N1Cc2ccccc2C1=O (configuration not stated)	i	i	nt	nt	i
O=C(COC(=O)c1cc(=O)[nH]c2ccccc12)c1ccc(Br)cc1	i	i	i	-126.4	i
CC1CCCCN1CCNC(=O)C1CCCN(S(=O)(=O)c2cccc3nsnc23)C1 (configuration not stated)	i	i	i	i	i
COc1ccc(OC)c(-c2noc(CSc3nnc(Cc4ccccc4)n3-c3cccc(C)c3)n2)c1	i	i	nt	nt	i
Brc1ccc(-c2nc3ccccc3s2)s1	i	i	39.8µM	i	i
Cc1ccc(-n2cnc3scc(-c4cccs4)c3c2=O)cc1	i	i	i	i	i
CC(=O)Nc1cccc(S(C)(=O)=O)c1	i	20µM	i	i	i
COc1ccccc1-c1c(C)oc2c(CN3CCN(C)CC3)c(O)ccc2c1=O	i	i	i	i	i
Cc1ccc2c(CN(C)Cc3ccccc3)cc(=O)oc2c1C	i	35.5µM	i	i	i
COc1cccc(-n2c([S-])c(C(=O)Nc3ccc(S(=O)(=O)N4CCOCC4)cc3)[n+]3cc(C(N)=O)ccc23)c1	i	i	i	-41	i
CNc1c(NC(=O)c2cc(OC)cc(OC)c2)c(=O)oc2ccccc12	i	i	nt	nt	i
CC(C)c1nc(SCC(=O)N2CCN(c3ccccc3)CC2)c2c(=O)n(C)c(=O)n(C)c2n1	i	i	i	i	i
CCOc1ccc(NC(=O)CCC(=O)NNC(=O)COc2ccc(C)cc2)cc1	i	i	i	i	?
